# From PubChem BioAssay (Tox21)
# Records with an inconclusive call do not appear. Active and inactive are the calls of the source. The call rests on the fitted dose curve; in most records, active means well fitted cell-killing curve with a large enough effect in the repeat runs; inconclusive means weak or mixed curves, or effect the other way; inactive means flat fitted curve, though single readings scatter.
# Experiment: qHTS assay to identify small molecule agonists of the constitutive androstane receptor (CAR) signaling pathway - cell viability counter screen (AID 1224836); further: nearly all actives have a fitted effect of over 45% in size
# Conditions: HepG2-CYP2B6-hCAR viability, CellTiter-Fluor, 23 h, PK11195 added to every well; series mostly up to 92.4 µM; viability change, negative = cytotoxic: at the top concentration
# From the text: U.S. Tox21 Program National Center for Advancing Translational Sciences [NCATS] NIH Chemical Genomics Center [NCGC] U.S. Environmental Protection Agency [EPA] National Institutes of Environmental Health Sciences [NIEHS] National Toxicology Program [NTP] U.S. Food and Drug Administration [FDA] Tox21 Assay Overview: The constitutive androstane receptor (CAR) is a nuclear receptor which regulates multiple drug metabolizing enzymes (DMEs) and transporters. Activating CAR will generally increase the transcription and subsequent translation of CYP2B6 and CYP3A4. These two DMEs represent about 50% of the drug metabolizing potential in the body. […] Recently, there have also been studies performed indicating CARs role in energy metabolism and cancer therapy. Therefore, inducing CARs activity could have a potential effect on diabetes and cancer. Identifying environmental toxins and compounds which modulate CAR, through the use of the Tox21 10K compound collection, will be an important step in determining the toxicity and potential therapeutic effects these factors will have on the human body. To differentiate true CAR agonists from cytotoxic substances, the assay is multiplexed with a cell viability assay.
# Tox21 Assay Protocol Summary: A double-stable (hCAR and CYP2B6-2.2kb) transfected cell line, derived from human hepatoma (HepG2) cells, was utilized for the duration of the quantitative high-throughput screens. The HepG2-CYP2B6-hCAR cells were dispensed at 2500 cells/4 uL/well in 1536-well white solid bottom plates using a Multidrop Combi. After the assay plates were incubated at 37 C/5% CO2 for 4 hrs, 23 nL of compounds at 15 concentrations (from 5-48 columns) or positive control (from 1 to 4 columns) were transferred to the assay plates using a Pintool station. One uL of PK11195 (final concentration = 0.75 uM) was added, using a Flying Reagent Dispenser, inside each well. After a 23 hr incubation period at 37 C/5% CO2, 1 uL of CellTiter-Fluor reagent was added into each well of the assay plates using a Flying Reagent Dispenser. The fluorescence intensity in the plates was then measured using a ViewLux plate reader.
# On the % scale 0 is the no-effect control and ±100 the full control effect; potency means the concentration at half of the fitted maximal effect.
SMILES,"viability change, negative = cytotoxic",Potency
Oc1ccc(Sc2ccc(O)cc2)cc1,2.32% (inactive),
CCOC(=O)[C@H](CCc1ccccc1)N[C@H]1CCc2ccccc2N(CC(=O)O)C1=O,-24.3% [at 42.5 µM] (inactive),
COc1ccccc1OC(=O)Oc1ccccc1OC,2.81% [at 42.5 µM] (inactive),
C=CC(C)(CCC=C(C)C)OC(=O)c1ccccc1 (stereo not given),-3.95% (inactive),
CCCCCCCCCCCCCCCC(=O)OC/C=C(C)/C=C/C=C(C)/C=C/C1=C(C)CCCC1(C)C,-10.3% (inactive),
CCOc1ccc2[nH]cc(C(=O)NCc3ccccc3)c(=O)c2n1,-7% (inactive),
O=C(Nc1ccccc1)OCC(CN1CCCCC1)OC(=O)Nc1ccccc1 (stereo not given),-18.8% [at 42.5 µM] (inactive),
CCOC(=S)SSC(=S)OCC,0.385% (inactive),
CN1CCC(OC(c2ccccc2)c2ccccc2)CC1,-8.25% [at 42.5 µM] (inactive),
NCCCN(CCO)CCO,-3.04% (inactive),
COc1ccc(OC)c(OC)c1,7.29% (inactive),
CCCC[C@H]1CN(CC2CCOCC2)C(=O)OC12CCN(C1(C)CCN(C(=O)c3c(C)ncnc3C)CC1)CC2,-4.91% (inactive),
CCCC(C)C,-1.84% (inactive),
CCCCCCCCCC=O,-1.51% (inactive),
O=c1c2ccccc2nnn1CCl,5.38% (inactive),
CC1(C)CCC(C)(C)c2cc(NC(=O)c3ccc(C(=O)O)cc3)ccc21,-0.752% [at 42.5 µM] (inactive),
CN(C)C/C=C(/c1ccc(Br)cc1)c1cccnc1,-0.0711% [at 42.5 µM] (inactive),
CCCCCC(CO)CCC (stereo not given),2.06% (inactive),
CCCCCOC(=O)c1ccc(O)cc1,-10% (inactive),
O=C(O)Cc1sc(-c2ccccc2)nc1-c1ccc(Cl)cc1,-1.13% [at 42.5 µM] (inactive),

SMILES,"viability change, negative = cytotoxic",Potency
CCN(CC)CCc1nc(-c2ccccc2)no1,4.83% [at 42.5 µM] (inactive),
OCC1CC2CC1C1CCC(CO)C21 (stereo not given),-4.68% (inactive),
CCOC(=O)C1=C(C)NC(C)=C(C(=O)OC)C1c1cccc([N+](=O)[O-])c1 (stereo not given),-15% [at 42.5 µM] (inactive),
CCOC(=O)C1=NN(c2ccccc2)C(=O)C1,2.95% (inactive),
CC(=O)O[C@H]1C[C@@H]2CC[C@@H]3[C@H](CC[C@@]4(C)[C@H]3C[C@H]([N+]3(C)CCCCC3)[C@@H]4OC(C)=O)[C@@]2(C)C[C@@H]1N1CCCCC1,1.73% [at 42.5 µM] (inactive),
CCCCC(CC)(CO)CO,-5.91% (inactive),
Cc1cc(C)c(S(=O)(=O)O)cc1N=Nc1cc(S(=O)(=O)O)c2ccccc2c1O,,61.1 µM (active)
CCCCCCCCCCCCCCC1CO1 (stereo not given),5.24% (inactive),
Cc1c(Cn2ccnc2)c2ccccc2n1CCC(=O)O,3.39% [at 42.5 µM] (inactive),
CCCOc1ccc2nc(NC(=O)OC)[nH]c2c1,-9.49% [at 42.5 µM] (inactive),
Cc1ccc(C(C)c2ccc(C)c(C)c2)cc1C,2.16% (inactive),
Nc1nc(N)c(-c2ccccc2)s1,7.76% [at 42.5 µM] (inactive),
CCN(CCO)CCCC(C)Nc1ccnc2cc(Cl)ccc12 (stereo not given),-11% [at 8.39 µM] (inactive),
NC[C@H]1O[C@H](O[C@H]2[C@H](O)[C@@H](O[C@H]3O[C@H](CO)[C@@H](O)[C@H](N)[C@H]3O)[C@H](N)C[C@@H]2N)[C@H](O)[C@@H](O)[C@@H]1O,-3.02% [at 8.39 µM] (inactive),
Cn1c(=O)c2c(ncn2CC(O)CO)n(C)c1=O (stereo not given),-3.06% [at 42.5 µM] (inactive),
O=C1Nc2cc(Cl)ccc2Oc2ccccc21,-1.15% [at 42.5 µM] (inactive),
CC(=O)Nc1ccc(/C=N/NC(N)=S)cc1,-4.79% [at 42.5 µM] (inactive),
CC/C(=C\C(=N/O)C(N)=O)C(C)[N+](=O)[O-] (stereo not given),-19% (inactive),
CC1=CC(=O)/C(=C(/C)O)C(=O)O1,0.215% (inactive),
COc1ccc(C(C)=O)cc1,-1.09% (inactive),
